# Out of some 69,000 compounds screened, about 1,000 (1.4%) showed an effect of 50% or more. The sample as a whole holds a higher share of strong results than the screen did.
# System: Leishmania donovani
# Test: Leishmania intramacrophage assay
# Assay type: functional, organism-based
# Parameters: scale not given: in the data most compounds retested in dose-response had high values
structure (smiles),measurement,setting,value
Cc1nc2cc(C(=O)N3CCCC(n4cncn4)C3)ccc2n1C (stereo not given),Percent Effect,"30 µM, 30.03 µM",12.85%
Fc1cccnc1N1CCCC(c2nccs2)C1 (stereo not given),Percent Effect,"30.3 µM, […]",14.11%
Cc1cc2n(n1)CC(CNC1CCN(Cc3ccccc3C)CC1)CN2 (stereo not given),Percent Effect,"30 µM, 30.03 µM",54.12%
c1ccc(Cn2cccn2)c(CNCC2CNc3ccnn3C2)c1 (stereo not given),Percent Effect,"30 µM, 30.03 µM",46.43%
OCc1ccccc1CNCC1CNc2ccnn2C1 (stereo not given),Percent Effect,"30.3 µM, […]",22.72%
Cc1ccccc1CN1CCC(NCC2CNc3ccnn3C2)CC1 (stereo not given),Percent Effect,"30 µM, 30.03 µM",58.34%
Cc1cc2n(n1)CC(CNC1CCN(CCc3ccccc3)CC1)CN2 (stereo not given),Percent Effect,"30.3 µM, […]",15.82%
Cc1cc2n(n1)CC(CNC1CCN(c3ccccn3)CC1)CN2 (stereo not given),Percent Effect,"30.3 µM, […]",-5.394%
Cc1cccc(CN2CCC(NCC3CNc4cc(C)nn4C3)CC2)c1 (stereo not given),Percent Effect,"30.3 µM, […]",50.3%
Cc1cc2n(n1)CC(CNC1CCN(Cc3ccncc3)CC1)CN2 (stereo not given),Percent Effect,"30.3 µM, […]",2.182%
Cc1cc2n(n1)CC(CNC1CCN(Cc3ccccn3)CC1)CN2 (stereo not given),Percent Effect,"30.3 µM, […]",17.09%
O=C(c1cscn1)N1CCc2ncnc(-c3ccncc3)c2CC1,Percent Effect,"30.3 µM, […]",15.49%
Cc1ncc2c(c1CNC(=O)C1(c3ccc(F)cc3)CC1)CCNC2,Percent Effect,"30.3 µM, […]",8.933%
Oc1cc(CN2CCC(O)(Cn3ccnc3)CC2)nc2ccc(F)cc12,Percent Effect,"30.3 µM, […]",12.45%
Cc1nc(CN2CCCC(N(C)Cc3c(C)noc3C)C2)no1 (stereo not given),Percent Effect,"30 µM, 30.03 µM",36.91%
COc1ccc(C(=O)N2CCCCC2c2nc(C)cs2)nn1 (stereo not given),Percent Effect,"30 µM, 30.03 µM",9.548%
O=C(C1CNCCO1)N1CCC(c2cc(N3CCCC3)ncn2)CC1 (stereo not given),Percent Effect,"30.3 µM, […]",-9.261%
O=C(C1CNCCO1)N1CCCC(c2ccccc2)(c2ccccc2)C1 (stereo not given),Percent Effect,"30.3 µM, […]",80.57%
CCn1c(CC2CCN(C(=O)C3CNCCO3)CC2)nn(C)c1=O (stereo not given),Percent Effect,"30.3 µM, […]",-9.405%
O=C(Nc1cnccn1)[C@@H]1CC[C@@H]2[C@@H](CCN2Cc2nccs2)O1.O=C(O)C(F)(F)F,Percent Effect,"30.3 µM, […]",-8.357%
Cc1csc(CN2CC[C@H]3O[C@H](C(=O)Nc4cccnc4)CC[C@H]32)n1.O=C(O)C(F)(F)F.O=C(O)C(F)(F)F,Percent Effect,"30.3 µM, […]",50.68%
O=C(NCc1cccnc1)[C@@H]1CC[C@@H]2[C@@H](CCN2c2ncc(F)cn2)O1.O=C(O)C(F)(F)F.O=C(O)C(F)(F)F,Percent Effect,"30.3 µM, […]",56.7%
O=C(NCc1cccnc1)[C@@H]1CC[C@@H]2[C@@H](CCN2c2ncccn2)O1.O=C(O)C(F)(F)F.O=C(O)C(F)(F)F,Percent Effect,"30.3 µM, […]",42.67%
O=C(NCc1cccnc1)[C@H]1CC[C@@H]2[C@@H](CCN2c2ncccn2)O1.O=C(O)C(F)(F)F.O=C(O)C(F)(F)F,Percent Effect,"30.3 µM, […]",6.718%
Cc1cccc(CN2CC[C@H]3O[C@H](C(=O)Nc4cnccn4)CC[C@H]32)n1.O=C(O)C(F)(F)F.O=C(O)C(F)(F)F,Percent Effect,"30.3 µM, […]",32.33%
CC(C)CN1CC(O)CN(S(=O)(=O)c2ccccc2)CC1=O (stereo not given),Percent Effect,"30.3 µM, […]",-1.941%
CN(Cc1ccncc1)C(=O)NCc1nnc2n1CCCCC2,Percent Effect,30 µM,-1.906%
COCCn1cc(NCc2cn(C)nc2-c2ccncc2)cn1,Percent Effect,"30.3 µM, […]",4.13%
O=C(O)C(F)(F)F.OCCN1CCOC2(CCCN(c3cccc(F)c3)C2)C1 (stereo not given),Percent Effect,"30 µM, 30.03 µM",37.14%
Cc1ccc(C2CSCCN2C(=O)c2cccs2)o1 (stereo not given),Percent Effect,"30.3 µM, […]",15.58%
CC(C)CN1CC2(CCN(C(=O)c3cn4cccnc4n3)CC2)CC1=O,Percent Effect,"30.3 µM, […]",-23.89%
CCN1CC2(CCC1=O)CCN(C(=O)c1cn3cccnc3n1)CC2,Percent Effect,"30.3 µM, […]",50.01%
CN1CC2(CCN(C(=O)c3cn4cccnc4n3)CC2)CC1=O,Percent Effect,"30.3 µM, […]",-9.039%
CC1c2ncc(Cn3cncn3)n2CCN1C(=O)Cc1cccs1 (stereo not given),Percent Effect,"30.3 µM, […]",31.82%
CCOCc1cnc2n1CCN(C(=O)Cc1cccs1)C2C (stereo not given),Percent Effect,"30.3 µM, […]",53.58%
CCOCc1cnc2n1CCN(C(=O)Cc1ccco1)C2C (stereo not given),Percent Effect,"30.3 µM, […]",17.38%
Cl.c1cnc(Nc2cncc(C3CCCN3)n2)cn1 (stereo not given),Percent Effect,"30.3 µM, […]",5.876%
Cc1cnc(N2CCC3(CC2)CC(NC(=O)N(C)C)CO3)nc1 (stereo not given),Percent Effect,"30.3 µM, […]",5.267%
O=C(NCCN1CCCC1)c1cc2c(s1)CCN2c1ncccn1,Percent Effect,"30.3 µM, […]",35.65%
CCCNC(=O)c1cc2c(s1)CCN2c1ncccn1,Percent Effect,"30.3 µM, […]",24.35%
O=C(NCC1CC1)c1cc2c(s1)CCN2c1ncccn1,Percent Effect,"30.3 µM, […]",54.07%
COc1ccc(CCN2C(=O)O[C@@H]3CN(C4CCSCC4)C[C@@H]32)cc1,Percent Effect,"30.3 µM, […]",4.59%
COc1cccn(C(C)C(=O)NC2CCCC2)c1=O (stereo not given),Percent Effect,"30.3 µM, […]",28.93%
COc1cccc(CN2CCCC2c2cccc(F)c2)c1OC (stereo not given),Percent Effect,"30.3 µM, […]",48.24%
COc1cc(CN2CCCC2c2cccc(F)c2)cc(OC)c1OC (stereo not given),Percent Effect,"30.3 µM, […]",4.07%
COc1ccc(CN2CCCC2c2cccc(F)c2)c(OC)c1OC (stereo not given),Percent Effect,"30.3 µM, […]",53.41%
Cc1nc[nH]c1CNC1CC(=O)N(CCc2cccc(Cl)c2)C1 (stereo not given),Percent Effect,"30.3 µM, […]",-19.6%
Brc1ccc(CN2CCC(NCc3ncc[nH]3)CC2)cc1,Percent Effect,"30.3 µM, […]",85.49%
O=C1CC(NCc2ccncc2)CN1CCc1cccc(Cl)c1 (stereo not given),Percent Effect,"30.3 µM, […]",37.94%
Clc1cccc(N2CCC(NCc3cc[nH]n3)C2)c1 (stereo not given),Percent Effect,"30.3 µM, […]",14.09%

# Reference: ChEMBL document CHEMBL3988442, “University of Dundee, Small-Polar-MMV Screening Library” (2021)
